Experimental data: PubChem BioAssay (Tox21)
Results filed as inconclusive are left out. Where a call stands in place of a potency, no number is given. Activity calls are given as the source filed them. Unless noted, the call rests on the fitted dose curve.

Legend:
[1] = Nuclear factor erythroid 2-related factor 2/antioxidant responsive element (Nrf2/ARE) small molecule agonists: qHTS cell viability counter screen in human keratinocytes (AID 1919968; active means well fitted curve in the direction sought with a large enough effect in the repeat runs; an effect the other way counts as inactive or inconclusive; further: nearly all actives have a fitted effect of over 55% in size; further: potency means the concentration at half of the fitted maximal effect)
Outline: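 KeratinoSens HaCaT cells, 1,500/well, preincubated 5 h, then exposed to compounds in DMSO for 23 h at 37 C/5% CO2. Viability read as CellTiter-Fluor fluorescence after 1 h, in the same wells as the ARE-luciferase read.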

[2] = Nuclear factor erythroid 2-related factor 2/antioxidant responsive element (Nrf2/ARE) small molecule agonists: luciferase reporter gene qHTS assay in human keratinocytes (AID 1919969); further: nearly all actives have a fitted effect of over 35% in size; further: potency means the concentration at half of the fitted maximal effect
[3] = target: Gonadotropin-releasing hormone receptor (Homo sapiens) (UniProt P30968); experiment: Human gonadotropin-releasing hormone receptor (GnRHR) small molecule agonists, calcium flux assay in GnRHR-HEK293 cells (AID 1920063); further: nearly all actives have a fitted effect of over 35% in size; further: potency means the concentration at half of the fitted maximal effect
Sequence of Gonadotropin-releasing hormone receptor (Homo sapiens) (P30968 whole entry, looked up): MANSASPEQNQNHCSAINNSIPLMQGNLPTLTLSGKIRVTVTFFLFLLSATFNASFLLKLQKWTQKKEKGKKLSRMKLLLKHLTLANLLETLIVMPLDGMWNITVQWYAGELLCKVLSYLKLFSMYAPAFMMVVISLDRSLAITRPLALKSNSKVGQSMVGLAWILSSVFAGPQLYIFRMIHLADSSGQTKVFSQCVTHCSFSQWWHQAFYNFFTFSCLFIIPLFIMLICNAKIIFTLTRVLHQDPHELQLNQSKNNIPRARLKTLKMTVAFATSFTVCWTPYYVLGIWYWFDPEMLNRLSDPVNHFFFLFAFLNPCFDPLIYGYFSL
Outline: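 HEK293 cells stably expressing human GnRHR were dye-loaded for 1 h at 37 C. Compound was added in agonist mode and fluorescence (Ex/Em 480/540) recorded kinetically for 3 min. Fifteen concentrations, triplicates.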

[4] = target: KiSS-1 receptor (Homo sapiens) (UniProt Q969F8); experiment: Human kisspeptin (KISS1R) small molecule agonists, calcium flux assay in KISS1R-HEK293 cells (AID 1920064; active means well fitted curve in the direction sought with a large enough effect in the repeat runs; an effect the other way counts as inactive or inconclusive; further: potency means the concentration at half of the fitted maximal effect)
Sequence of KiSS-1 receptor (Homo sapiens) (Q969F8 whole entry, looked up): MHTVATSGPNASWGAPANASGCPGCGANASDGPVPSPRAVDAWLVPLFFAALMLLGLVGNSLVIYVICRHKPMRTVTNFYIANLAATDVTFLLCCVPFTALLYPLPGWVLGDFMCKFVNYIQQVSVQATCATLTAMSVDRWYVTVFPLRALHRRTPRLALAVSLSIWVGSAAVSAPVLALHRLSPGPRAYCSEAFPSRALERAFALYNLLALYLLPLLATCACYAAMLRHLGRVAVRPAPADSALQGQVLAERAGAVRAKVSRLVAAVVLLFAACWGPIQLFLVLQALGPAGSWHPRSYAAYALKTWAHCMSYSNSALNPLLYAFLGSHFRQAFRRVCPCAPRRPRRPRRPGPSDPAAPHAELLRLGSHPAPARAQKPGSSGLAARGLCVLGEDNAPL
Outline: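 HEK293 cells stably expressing human KISS1R were loaded with calcium dye for 1 h at 37 C, then given compound; fluorescence (Ex/Em 480/540) was read kinetically for 3 min. Fifteen concentrations, triplicate.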

[5] = G protein-coupled receptor (GPCR) small molecule agonists, calcium flux assay: HEK293 wild type cell line counter screen (AID 1920065)
Outline: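 Wild-type HEK293 cells plated 18 h, loaded with calcium dye 1 h at 37 C, then compounds added in agonist mode (ATP as positive control). Kinetic fluorescence Ex/Em 480/540 recorded 3 min at 1 sec intervals; 15 concentrations, triplicate.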

[6] = p53 small molecule agonists, cell-based qHTS assay with human liver microsomes (AID 1963577);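 further: p53 response element beta-lactamase reporter cells with liver microsomes plus NADPH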
Outline: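 Metabolically competent format: test substances, human liver microsomes and NADPH (both 0.5 mg/mL final) incubated with p53RE-bla cells 16 h at 37 C. Beta-lactamase reporter signal then quantified by fluorescence.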

[7] = p53 small molecule agonists, cell-based qHTS assay with rat liver microsomes (AID 1963578)
Outline: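 Each plate received p53RE-bla cells, then compound, then rat liver microsomes and NADPH (both 0.5 mg/mL final). Plates were held 16 h at 37 C, and beta-lactamase activity was detected with LiveBLAzer over 2 h.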

[8] = p53 small molecule agonists, cell-based qHTS assay with human liver microsomes: qHTS cell viability counter screen (AID 1963579); further: nearly all actives have a fitted effect of over 45% in size; further: potency means the concentration at half of the fitted maximal effect
Outline: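 Tox21 library compounds, delivered from DMSO stocks, were tested on p53RE-bla cells together with 0.5 mg/mL human liver microsomes and 0.5 mg/mL NADPH (final) over 16 h at 37 C; CellTiter-Glo luminescence served as the cytotoxicity measure.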

[9] = p53 small molecule agonists, cell-based qHTS assay with rat liver microsomes: qHTS cell viability counter screen (AID 1963580); further: nearly all actives have a fitted effect of over 45% in size; further: potency means the concentration at half of the fitted maximal effect
Outline: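 p53RE-bla HCT-116 cells were exposed 16 h at 37 C to compounds with rat liver microsomes (0.5 mg/mL) and NADPH (0.5 mg/mL). Viability was measured in the same wells as ATP content by CellTiter-Glo luminescence.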

[10] = p53 small molecule agonists, cell-based qHTS assay: qHTS cell viability counter screen (AID 1963581); further: nearly all actives have a fitted effect of over 45% in size; further: potency means the concentration at half of the fitted maximal effect
Outline: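 p53RE-bla HCT-116 cells, compounds added 5 h after plating and incubated 16 h at 37 C. Cytotoxicity measured in the same wells as intracellular ATP by CellTiter-Glo luminescence after 30 min at room temperature.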

[11] = target: 5-hydroxytryptamine receptor 2A (Homo sapiens) (UniProt P28223); experiment: 5-hydroxytryptamine receptor 2A (HTR2A) small molecule agonists, cell-based qHTS assay (AID 1963587); further: nearly all actives have a fitted effect of over 30% in size; further: potency means the concentration at half of the fitted maximal effect
Sequence of 5-hydroxytryptamine receptor 2A (Homo sapiens) (P28223 whole entry, looked up): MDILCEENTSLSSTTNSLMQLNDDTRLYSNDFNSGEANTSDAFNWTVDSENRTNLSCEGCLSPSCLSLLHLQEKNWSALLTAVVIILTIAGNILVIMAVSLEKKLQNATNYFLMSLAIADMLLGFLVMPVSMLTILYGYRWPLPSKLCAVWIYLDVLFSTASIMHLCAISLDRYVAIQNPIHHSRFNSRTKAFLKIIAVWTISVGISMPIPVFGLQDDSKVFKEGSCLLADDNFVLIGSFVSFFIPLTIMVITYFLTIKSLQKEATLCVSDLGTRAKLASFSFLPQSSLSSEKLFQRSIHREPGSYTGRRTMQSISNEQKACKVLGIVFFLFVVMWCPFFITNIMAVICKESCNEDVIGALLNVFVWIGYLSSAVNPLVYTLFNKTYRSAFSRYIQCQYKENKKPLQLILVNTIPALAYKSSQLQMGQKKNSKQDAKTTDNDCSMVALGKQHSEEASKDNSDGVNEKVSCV
Outline: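 CHO cells stably expressing human HTR2A, plated 18 h, loaded with calcium dye 1 h at 37 C. Agonist mode: compounds added and intracellular calcium fluorescence recorded kinetically for 2 min at 1 sec intervals.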

[12] = target: Muscarinic acetylcholine receptor M1 (Homo sapiens) (UniProt P11229); experiment: Cholinergic receptor muscarinic 1 (CHRM1) small molecule antagonists, cell-based qHTS assay (AID 1963588); further: nearly all actives have a fitted effect of over 40% in size
Sequence of Muscarinic acetylcholine receptor M1 (Homo sapiens) (P11229 whole entry, looked up): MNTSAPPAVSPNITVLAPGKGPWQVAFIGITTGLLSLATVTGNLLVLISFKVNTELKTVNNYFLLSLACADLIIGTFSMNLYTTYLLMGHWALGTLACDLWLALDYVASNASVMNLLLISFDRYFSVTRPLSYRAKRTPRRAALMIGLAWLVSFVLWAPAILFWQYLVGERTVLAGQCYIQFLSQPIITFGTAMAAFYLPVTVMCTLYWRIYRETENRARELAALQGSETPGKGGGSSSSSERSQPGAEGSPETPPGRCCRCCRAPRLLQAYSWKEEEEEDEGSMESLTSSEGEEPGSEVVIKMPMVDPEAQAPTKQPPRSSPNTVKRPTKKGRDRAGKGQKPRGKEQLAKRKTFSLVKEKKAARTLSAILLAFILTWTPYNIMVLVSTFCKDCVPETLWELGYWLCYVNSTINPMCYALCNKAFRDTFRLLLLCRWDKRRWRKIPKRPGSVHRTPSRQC
Outline: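 CHRM1-CHO calcium-flux assay, antagonist mode. Cells were seeded 18 h, dye-loaded 1 h at 37 C and given compound for 5 min at RT, then acetylcholine was added at 50nM. FDSS fluorescence was read 3 min; 15 concentrations, three runs.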

[13] = target: Muscarinic acetylcholine receptor M1 (Homo sapiens) (UniProt P11229); experiment: Cholinergic receptor muscarinic 1 (CHRM1) small molecule agonists, cell-based qHTS assay (AID 1963589); further: nearly all actives have a fitted effect of over 35% in size
Outline: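 CHO cells stably expressing human CHRM1 were loaded with calcium dye for 1 h at 37 C, then compound was added in agonist mode. Intracellular calcium fluorescence was followed kinetically at 1 s intervals. Fifteen concentrations were tested in three independent runs.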

[14] = target: Beta-2 adrenergic receptor (Homo sapiens) (UniProt P07550); experiment: Adrenergic beta2 receptor (ADRB2) small molecule antagonists, cell-based qHTS assay (AID 1963592); further: nearly all actives have a fitted effect of over 50% in size; further: potency means the concentration at half of the fitted maximal effect
Sequence of Beta-2 adrenergic receptor (Homo sapiens) (P07550 whole entry, looked up): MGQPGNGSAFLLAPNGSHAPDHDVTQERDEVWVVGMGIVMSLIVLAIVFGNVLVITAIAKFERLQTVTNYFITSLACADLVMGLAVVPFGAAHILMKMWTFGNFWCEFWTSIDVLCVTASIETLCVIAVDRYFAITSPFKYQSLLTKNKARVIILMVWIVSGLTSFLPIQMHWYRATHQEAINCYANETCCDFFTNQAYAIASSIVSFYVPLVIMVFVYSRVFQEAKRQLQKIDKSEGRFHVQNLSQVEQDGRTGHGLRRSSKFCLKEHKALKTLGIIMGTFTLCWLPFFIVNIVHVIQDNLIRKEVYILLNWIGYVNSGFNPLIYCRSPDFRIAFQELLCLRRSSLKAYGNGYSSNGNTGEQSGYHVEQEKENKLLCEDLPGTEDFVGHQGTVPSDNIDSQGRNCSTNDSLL
Outline: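 Cells (CHO, stable ADRB2 overexpression) incubated 18-20hr at 37C; compounds added from DMSO; agonist mix (1nM isoproterenol, 100uM IBMX, 25uM Ro-20-1724) added; 0.5hr RT; d2-cAMP and anti-cAMP-cryptate added; 1hr RT; 665/615 nm read.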

[15] = target: D(2) dopamine receptor (Homo sapiens) (UniProt P14416); experiment: Dopamine D2 receptor (DRD2) small molecule agonists, cell-based qHTS assay (AID 1963594); further: nearly all actives have a fitted effect of over 35% in size
Sequence of D(2) dopamine receptor (Homo sapiens) (P14416 whole entry, looked up): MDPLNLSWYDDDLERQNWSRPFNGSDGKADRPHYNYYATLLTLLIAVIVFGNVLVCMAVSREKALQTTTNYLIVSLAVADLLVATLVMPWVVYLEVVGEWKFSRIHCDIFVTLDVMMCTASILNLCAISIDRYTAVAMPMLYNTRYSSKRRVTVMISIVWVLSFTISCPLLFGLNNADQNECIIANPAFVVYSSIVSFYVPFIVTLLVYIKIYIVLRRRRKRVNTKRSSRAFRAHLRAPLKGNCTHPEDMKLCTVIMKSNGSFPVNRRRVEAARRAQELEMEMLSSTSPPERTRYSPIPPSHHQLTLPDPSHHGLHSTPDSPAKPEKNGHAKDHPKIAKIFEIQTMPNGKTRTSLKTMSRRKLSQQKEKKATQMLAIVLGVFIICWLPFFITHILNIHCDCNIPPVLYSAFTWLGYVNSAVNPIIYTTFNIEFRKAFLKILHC
Outline: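 HEK293 cells stably expressing human DRD2, pre-treated with PDE inhibitor Ro20-1724 (0.1 mM final) and compound 10 min at room temperature, then stimulated with NKH477 (200nM […]) for 30 min. cAMP read by HTRF (665/620 nm).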

[16] = target: D(2) dopamine receptor (Homo sapiens) (UniProt P14416); experiment: Dopamine D2 receptor (DRD2) small molecule antagonists, cell-based qHTS assay (AID 1963595; active means well fitted inhibition curve with a large enough effect in the signal ratio in the repeat runs, with a control signal flat; the % refers to the signal ratio; further: potency means the concentration at half of the fitted maximal effect)
Outline: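 DRD2-HEK293; 0.1 mM Ro20-1724; cpd 10 min RT; NKH477 200 nM + quinpirole 12 nM, 30 min RT; HTRF cAMP (cAMP-d2/anti-cAMP cryptate), 665/620 nm ratio after 1 h.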

[17] = p53 small molecule agonists, cell-based qHTS assay (AID 1963582; active means well fitted activation curve with a large enough effect in the signal ratio in the repeat runs, not every such curve was filed as active; the % refers to the signal ratio)
Outline: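 p53RE-bla reporter cells, compounds added in DMSO after 5 h plating, incubated 16 h at 37 C. Beta-lactamase read via 2 h room-temperature LiveBLAzer B/G FRET substrate, fluorescence intensity.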

[18] = target: 5-hydroxytryptamine receptor 2A (Homo sapiens) (UniProt P28223); experiment: 5-hydroxytryptamine receptor 2A (HTR2A) small molecule antagonists, cell-based qHTS assay (AID 1963586); further: nearly all actives have a fitted effect of over 45% in size; further: potency means the concentration at half of the fitted maximal effect
Outline: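 Antagonist-mode intracellular calcium assay: DOI (4 nM) added after 5 min compound pre-incubation at room temperature to dye-loaded HTR2A-CHO cells. Fluorescence followed for 3 min, sampled every second.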

[19] = cAMP Responsive Elements (CRE) small molecule agonists, cell-based qHTS assay (AID 1963590)
Outline: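 CRE-bla HEK 293T cells, 2,000/well in DMEM with 10% dialyzed FBS and 25 mM HEPES, pre-incubated 18 h at 37 C, then exposed to compound 3 h at 37 C. Beta-lactamase reporter read with LiveBLAzer B/G FRET substrate after 2 h at room temperature.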

[20] = cAMP Responsive Elements (CRE) small molecule antagonists, cell-based qHTS assay (AID 1963591; active means well fitted inhibition curve with a large enough effect in the signal ratio in the repeat runs, not every such curve was filed as active; the % refers to the signal ratio)
Outline: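 CRE-bla HEK293T cells plated 18 h, then given compound plus NKH477 at 0.25 uM final for 3 h at 37C. Beta-lactamase reporter read with LiveBLAzer B/G FRET substrate after 2 h at room temperature.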

O=C(NC(=O)c1cc(F)c(F)cc1Cl)Nc1cc(F)ccc1N1CCC(C(=O)O)CC1
Potency [1]: inactive | Potency [2]: inactive | Potency [3]: inactive | Potency [4]: inactive | Potency [5]: inactive | Potency [6]: inactive | Potency [7]: inactive | Potency [8]: inactive | Potency [9]: inactive | Potency [10]: inactive | Potency [11]: inactive | Potency [12]: inactive | Potency [13]: inactive | Potency [14]: inactive | Potency [15]: inactive | Potency [16]: inactive

CCc1ccc(C2CCNCC2)cc1
Potency [1]: inactive | Potency [2]: inactive | Potency [3]: inactive | Potency [4]: inactive | Potency [5]: inactive | Potency [6]: inactive | Potency [7]: inactive | Potency [8]: inactive | Potency [9]: inactive | Potency [17]: inactive | Potency [18]: 18.3 µM (active) | Potency [11]: 8.49 µM (active) | Potency [12]: inactive | Potency [13]: inactive | Potency [19]: inactive | Potency [20]: inactive | Potency [15]: inactive | Potency [16]: inactive

CCC[CH2][Sn]([CH2]CCC)([CH2]CCC)[O]C(=O)c1ccccc1
Potency [1]: 1.09 µM (active) | Potency [2]: 969 nM (active) | Potency [3]: 4.9 µM (active) | Potency [4]: 19.5 µM (active) | Potency [5]: inactive | Potency [6]: inactive | Potency [7]: inactive | Potency [8]: 3.24 µM (active) | Potency [9]: 4.58 µM (active) | Potency [10]: 1.62 µM (active) | Potency [18]: 1.33 µM (active) | Potency [11]: 21.9 µM (active) | Potency [14]: 864 nM (active) | Potency [15]: inactive | Potency [16]: 4.86 µM (active)

CC(Oc1ccc(Oc2ncc(C(F)(F)F)cc2Cl)cc1)C(=O)O (centres undefined)
Potency [1]: inactive | Potency [2]: inactive | Potency [3]: inactive | Potency [4]: inactive | Potency [5]: inactive | Potency [6]: inactive | Potency [7]: inactive | Potency [8]: inactive | Potency [9]: inactive | Potency [10]: inactive | Potency [18]: inactive | Potency [11]: inactive | Potency [12]: inactive | Potency [13]: inactive | Potency [14]: inactive | Potency [15]: inactive | Potency [16]: inactive

O=c1[nH]c2cc(Cl)ccc2n1C1CCNCC1
Potency [1]: inactive | Potency [2]: inactive | Potency [3]: inactive | Potency [4]: inactive | Potency [5]: inactive | Potency [6]: inactive | Potency [7]: inactive | Potency [8]: inactive | Potency [10]: inactive | Potency [17]: inactive | Potency [18]: inactive | Potency [11]: inactive | Potency [12]: inactive | Potency [13]: inactive | Potency [19]: inactive | Potency [20]: inactive | Potency [15]: inactive | Potency [16]: inactive
